According to the supplement of paper PMC3414501:
Counter-ions that a name gives are not always drawn. A number with no mark means an inactive call.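 Rule for the calls: active = HIS4 sensitivity z-score above 5 vs DMSO controls; inactive = score 5 or below.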

The compounds below were run on S. cerevisiae NKY1551 his4x/his4B, sporulating (assay: HIS4 meiotic recombination assay sensitivity score (z-score vs DMSO controls); higher = stronger inhibition of sporulation/recombination, active = hit call of the paper).

Row | Structure (SMILES) | HIS4 meiotic recombination assay sensitivity score
1 | Cc1ncc([N+](=O)[O-])n1CCO [Metronidazole] (stock concentration (mM, diluted 1:100): 10) | 0.15
2 | C=CC[C@@H]1/C=C(\C)C[C@H](C)C[C@H](OC)[C@H]2O[C@@](O)(C(=O)C(=O)N3CCCC[C@H]3C(=O)O[C@H](/C(C)=C/[C@@H]3CC[C@@H](O)[C@H](OC)C3)[C@H](C)[C@@H](O)CC1=O)[C@H](C)C[C@@H]2OC [Tacrolimus] (stock concentration (mM, diluted 1:100): 10) | -0.77
3 | CCC(=O)O[C@]1(C(=O)SCF)[C@H](C)C[C@H]2[C@@H]3C[C@H](F)C4=CC(=O)C=C[C@]4(C)[C@@]3(F)[C@@H](O)C[C@@]21C [Fluticasone propionate] (stock concentration (mM, diluted 1:100): 10) | -1.24
4 | C[C@]12CC[C@@H]3c4ccc(OS(=O)(=O)O)cc4CC[C@H]3[C@@H]1CCC2=O (stock concentration (mM, diluted 1:100): 10) | 1.4
5 | O=C(c1ccccc1)c1ccc2n1CCC2C(=O)O (centres undefined) [Toradol] (stock concentration (mM, diluted 1:100): 6.8) | -1.15
6 | NNCCc1ccccc1 [Phenelzine sulfate salt] (stock concentration (mM, diluted 1:100): 10) | -3.78
7 | CC(C)NCC(O)COc1ccc(CCOCC2CC2)cc1 (centres undefined) [Betaxolol hydrochloride] (stock concentration (mM, diluted 1:100): 10) | -0.58
8 | CC(C)C[C@H](NC(=O)[C@@H](COC(C)(C)C)NC(=O)[C@H](Cc1ccc(O)cc1)NC(=O)[C@H](CO)NC(=O)[C@H](Cc1c[nH]c2ccccc12)NC(=O)[C@H](Cc1cnc[nH]1)NC(=O)[C@@H]1CCC(=O)N1)C(=O)N[C@@H](CCCNC(=N)N)C(=O)N1CCC[C@H]1C(=O)NNC(N)=O [Goserelin acetate] (stock concentration (mM, diluted 1:100): 9.6) | -1.25
9 | Clc1ccc2c(c1)CCc1cccnc1C2=C1CCNCC1 [Desloratadine] (stock concentration (mM, diluted 1:100): 10) | 1.24
10 | COc1cccc2c1C(=O)c1c(O)c3c(c(O)c1C2=O)C[C@@](O)(C(=O)CO)C[C@@H]3O[C@H]1C[C@H](N)[C@H](O)[C@H](C)O1 [Doxorubicin hydrochloride] (stock concentration (mM, diluted 1:100): 9.4) | -0.73
11 | CC[C@@H]1C(=O)OC[C@@H]1Cc1cncn1C [Pilocarpine hydrochloride] (stock concentration (mM, diluted 1:100): 10) | -0.54
12 | CN(Cc1cnc2nc(N)nc(N)c2n1)c1ccc(C(=O)N[C@@H](CCC(=O)O)C(=O)O)cc1 [Methotrexate] (stock concentration (mM, diluted 1:100): 14.6) | 0.19
13 | CC(C(O)c1ccc(O)cc1)N1CCC(Cc2ccccc2)CC1 (centres undefined) [Ifenprodil] (stock concentration (mM, diluted 1:100): 9.2) | 4.63
14 | CN(C)CCc1c[nH]c2ccc(Cn3cncn3)cc12 [Rizatriptan benzoate] (stock concentration (mM, diluted 1:100): 10) | -0.35
15 | O=C(O[C@@H]1Cc2c(O)cc(O)cc2O[C@@H]1c1cc(O)c(O)c(O)c1)c1cc(O)c(O)c(O)c1 [Epigallocatechin gallate] (stock concentration (mM, diluted 1:100): 10) | 0.29
16 | CN(C)CCC=C1c2ccccc2COc2ccccc21 [Doxepin] (stock concentration (mM, diluted 1:100): 10) | 3.87
17 | CC#C[C@]1(O)CC[C@H]2[C@@H]3CCC4=CC(=O)CCC4=C3[C@@H](c3ccc(N(C)C)cc3)C[C@@]21C [Mifepristone] (stock concentration (mM, diluted 1:100): 10) | 2.99
18 | CC(C(=O)O)c1ccc(-c2ccccc2)c(F)c1 (centres undefined) [Flurbiprofen] (stock concentration (mM, diluted 1:100): 11.4) | -0.16
19 | CNCC[C@H](Oc1cccc2ccccc12)c1cccs1 [Duloxetine hydrochloride] (stock concentration (mM, diluted 1:100): 8.9) | 7.17 (active)
20 | COC(=O)C1=C(C)NC(C)=C(C(=O)OCC(C)C)C1c1ccccc1[N+](=O)[O-] (centres undefined) [Nisoldipine] (stock concentration (mM, diluted 1:100): 10) | -2.61
21 | Nc1c2c(nc3ccccc13)CCCC2 [Tacrine hydrochloride] (stock concentration (mM, diluted 1:100): 9) | -2.37
22 | O=C1N(c2ccccc2)c2ccccc2C1(Cc1ccncc1)Cc1ccncc1 (stock concentration (mM, diluted 1:100): 10) | 0.8
23 | CCCN[C@H]1CCc2nc(N)sc2C1 [Pramipexole] (stock concentration (mM, diluted 1:100): 10) | -2.92
24 | O=C1CCc2ccc(OCCCCN3CCN(c4cccc(Cl)c4Cl)CC3)cc2N1 [Aripiprazole] (stock concentration (mM, diluted 1:100): 10) | -1.42
25 | OC[C@H]1O[C@@H](n2cnc3c(N[C@H]4CCC[C@@H]4O)ncnc32)[C@@H](O)C1O (some centres undefined) (stock concentration (mM, diluted 1:100): 10) | 1.26
26 | CN1CCCC(n2nc(Cc3ccc(Cl)cc3)c3ccccc3c2=O)CC1 (centres undefined) [Azelastine hydrochloride] (stock concentration (mM, diluted 1:100): 9.1) | 10.7 (active)
27 | NC(N)=NC(=O)c1nc(Cl)c(N)nc1N (stock concentration (mM, diluted 1:100): 8.2) | 2.44
28 | C[C@@H]1O[C@@H](OC[C@H]2O[C@@H](Oc3c(-c4ccc(O)c(O)c4)oc4cc(O)cc(O)c4c3=O)[C@H](O)[C@@H](O)[C@@H]2O)[C@H](O)[C@H](O)[C@H]1O [Rutin] (stock concentration (mM, diluted 1:100): 10) | -1.04
29 | CC(C)(C#N)c1cc(Cn2cncn2)cc(C(C)(C)C#N)c1 [Anastrozole] (stock concentration (mM, diluted 1:100): 10) | 0.04
